Experimental data from PubChem BioAssay AID624414 (National Center for Advancing Translational Sciences (NCATS), 2012).
Hit rate of the full screen: of about 410,000 compounds, about 480 (0.12%) were called active. The full list was thinned out, with actives kept by preference. A number with no mark means an inactive call. No stated cut-off is given here; in the data, active means activation above about 50%; inconclusive means mostly about 30% to 49%; inactive means weaker than that.

target: Mucolipin-1 (Homo sapiens) (UniProt Q9GZU1); experiment: qHTS for Agonists of the Human Mucolipin Transient Receptor Potential 1 (TRPML1); conditions: TRPML1-expressing cells, Ca2+ dye fluorescence, FDSS; hits give high values; further: 0% is about no effect
Sequence (Q9GZU1 whole entry, looked up, the tested form may be a part): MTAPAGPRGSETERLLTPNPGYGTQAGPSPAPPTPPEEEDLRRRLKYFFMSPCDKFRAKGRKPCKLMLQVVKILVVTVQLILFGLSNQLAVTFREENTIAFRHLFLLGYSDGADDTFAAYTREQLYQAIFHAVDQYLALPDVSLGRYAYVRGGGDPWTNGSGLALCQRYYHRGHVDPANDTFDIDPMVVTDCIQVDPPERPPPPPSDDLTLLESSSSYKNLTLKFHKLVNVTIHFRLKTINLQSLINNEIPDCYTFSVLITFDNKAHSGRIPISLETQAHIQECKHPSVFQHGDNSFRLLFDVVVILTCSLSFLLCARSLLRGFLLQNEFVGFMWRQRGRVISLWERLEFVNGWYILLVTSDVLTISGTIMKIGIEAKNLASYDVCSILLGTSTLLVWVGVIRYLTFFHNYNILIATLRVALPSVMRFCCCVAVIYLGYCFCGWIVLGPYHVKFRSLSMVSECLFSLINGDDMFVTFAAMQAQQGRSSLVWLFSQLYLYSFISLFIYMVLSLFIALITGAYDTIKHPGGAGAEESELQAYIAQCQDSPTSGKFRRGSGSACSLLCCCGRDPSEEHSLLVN
Description: Mutations of human Mucolipin transient receptor potential 1 (TRPML1) cause type IV mucolipidosis (ML4), a devastating neurodegenerative disease in young children. […] Currently, there is no treatment for ML4. […] Under physiological conditions, TRPMLs regulate membrane trafficking by transducing information about PI(3,5)P2 levels into changes in juxtaorganellar Ca2+, thereby triggering membrane fusion/fission events in the late endocytic pathways (endolysosomal trafficking). In addition, TRPML1 mediates release of Fe2+ from late endosomes and lysosomes, which is essential for cellular iron metabolism. Thus, impaired ion (Ca2+ and Fe2+) homeostasis underlies lysosomal dysfunction and ML4 phenotypes. In ML4 cells, the problem is twofold. First, defective Ca2+-dependent membrane trafficking due to TRPML1-deficiency causes accumulation of lipids and other bio-materials in the lysosome. The second strike comes from the lysosomal iron overload (due to impairment of TRPML1's Fe2+ conductivity), which converts the accumulated materials into the nondegradable (resistant to lysosomal degradation) lipofuscin (also called aging pigment) in the lysosome. Lipofuscin accumulation dramatically compromises the functions of lysosomes.
Niemann-Pick type C (NPC) disease is another lysosome storage disease (LSD) with severe neurodegeneration during the childhood. Currently, there is no cure for NPC. […] Thus, TRPML1 is likely to be an essential regulator of lysosome ion homeostasis. We specifically hypothesize that stimulating TRPML1's Fe2+/Ca2+ channel activity in the lysosome using synthetic agonists can alleviate neurodegeneration associated with ML4 or NPC.
To this end, a high throughput screen was developed in a miniaturized format to screen against the Molecular Libraries Small Molecule Repository (MLSMR) to find small molecules that act either as inhibitors or agonist against the TRPML1 channel.
NIH Chemical Genomics Center [NCGC]
NIH Molecular Libraries Probe Centers Network [MLPCN]
Assay Submitter (PI): Haoxing Xu, University of Michigan Ann Arbor
TRPML1-DL cells are dissociated from flasks, counted and, brought up to a density of 500,000 cells per mL of media containing a 1X Tet inducer. Using a Multidrop Combi, 3uL of this cell solution is dispensed to each well of a 1536 TC treated, black, clear bottom hi base plate for a final cell density of 1,500 cells per well. The assay plates are incubated overnight (approximately 16 hours) at 37 degrees C and 5% CO2. Using a Multidrop Combi, 2uL of ABD Ca8 no wash dye plus quencher is added to each well. The assay plates incubate at room temperature in the dark for 45-90 minutes. The assay plate is read on the FDSS using the following protocol: 10 second baseline read, 23nL of compounds and controls are added using 1536 pintool, agonist read for 110 seconds, 1 uL EC80 addition (4uM final 54-4 diluted in media), antagonist read for 110 seconds.

Row | Structure (SMILES) | activation
1 | COc1cc2[nH]c(C)c(CCN3CCN(c4ccccc4)CC3)c2cc1OC | -0.545%
2 | O=C1C[C@H]2C=CCc3cccc(c32)CN1Cc1ccccc1 | -0.974%
3 | COc1cc([N+](=O)[O-])ccc1NC(=S)N1CCN(c2ccccn2)CC1 | 0.452%
4 | COc1cc2nc(C#Cc3nc4cc(OC)c(OC)cc4[nH]3)[nH]c2cc1OC | -0.266%
5 | CCOC(=O)c1c(C)oc2ccc(N(C(=O)c3ccncc3)S(=O)(=O)c3ccc(CC)cc3)cc12 | 0.815%
6 | CN(C)c1ccc(/C=C/c2c3ccccc3nc3ccccc23)cc1 | 0.354%
7 | N#Cc1ccc[n+](CC(=O)c2ccc(F)cc2)c1 | 1.03%
8 | CC(C)(C)OC(=O)N1CCC(c2c(C(=O)N3CCN(c4cccc(Cl)c4)CC3)cnn2-c2cccc(Cl)c2)CC1 | 69.8% (active)
9 | CN(CCC#N)c1ccc(C=O)cc1 | -0.222%
10 | CCN(CC)/[N+]([O-])=N/OCOC(=O)Cc1c(C)n(C(=O)c2ccc(Cl)cc2)c2ccc(OC)cc12 | 1.25%
11 | Cc1cc(=O)n(CC(=O)Nc2cccc([N+](=O)[O-])c2)c(-n2nc(C)cc2C)n1 | 1.21%
12 | CC(=O)c1ccc[n+](C(C)CCC(C)[n+]2cccc(C(C)=O)c2)c1 (stereo not given) | -0.159%
13 | Cc1ccc(C=O)cc1Cl | -0.475%
14 | COc1cccc(C(=O)c2sc3nc(-c4ccccc4)cc(C(F)(F)F)c3c2N)c1 | 98.2% (active)
15 | COCCn1c(N)c(NCc2ccccc2)c(=O)[nH]c1=O | 1.47%
16 | OC(Cc1ccc2ccccc2n1)c1ccc(Cl)c(Cl)c1 (stereo not given) | 0.0951%
17 | c1ccc(Cn2nnc3c(N4CCCCC4)ncnc32)cc1 | -0.998%
18 | CN(C)c1ccc(/C=C2\NC(=S)N(Cc3ccccc3)C2=O)cc1 | 66.5% (active)
19 | COc1ccc(C(=O)c2oc3ccccc3c2NC(=O)COc2cccc(C)c2)cc1 | -0.131%
20 | CC1=C(c2ccc(F)cc2)S(=O)(=O)N=C1N1CCC(C(=O)NCCc2ccccc2C)CC1 | 2.54%
21 | Cc1nn(C)cc1N1C(=O)c2cccc3c(N)ccc(c23)C1=O | 66.8% (active)
22 | CCCOc1ccc(C2c3c(-c4ccccc4O)n[nH]c3C(=O)N2Cc2cccnc2)cc1 (stereo not given) | 1.02%
23 | CCCCSc1ncnc2c1sc1nc(N3CCOCC3)c3c(c12)CCCC3 | 0.201%

Row | Structure (SMILES) | activation
24 | CNCCCOc1cc2nc(N3CCCN(C)CC3)nc(NC3CCN(C)CC3)c2cc1OC | -0.513%
25 | O=C1CC(c2ccccc2)CC2=C1C(c1ccco1)n1nc(C(F)(F)F)nc1N2 (stereo not given) | -1.28%
26 | Nc1c(C(=O)c2cccs2)sc2nsc(SCCN3CCCCC3)c12 | 56.3% (active)
27 | NC(=O)c1ccc(NC(=O)COC(=O)C(Cc2ccccc2)NC(=O)c2ccccc2)cc1 (stereo not given) | 4.33%
28 | COc1ccc(NC(=O)C2CCCN(S(=O)(=O)c3cccc4nonc34)C2)cc1Cl (stereo not given) | 0.791%
29 | Cc1cccc(-n2ncc(C(=O)N3CCC(C)CC3)c2C2CCN(C(=O)OC(C)(C)C)CC2)c1 | 0.455%
30 | CN(C)c1ccc(NC(=O)CSc2nc(-c3ccco3)cc(C(F)(F)F)n2)cc1 | 0.776%
31 | O=C(COc1ccccc1C(=O)Nc1ccccc1)Nc1cccc(F)c1 | -0.0642%
32 | CC(C)OCCCn1c(SCC(=O)c2ccccc2)nc2c(sc3ccccc32)c1=O | 0.121%
33 | C(=Nc1ccc(/C=C/c2ccnc3ccccc23)cc1)Nc1ccc(/C=C/c2ccnc3ccccc23)cc1 | 8.34%
34 | CCN(CC)CCCC(C)n1c2nc(=O)[nH]c(=O)c-2nc2cc(Cl)ccc21 (stereo not given) | 82.9% (active)
35 | CCN1CCN(c2ccc(/C=C/c3ccnc4ccccc34)cc2)CC1 | 5.01%
36 | COc1ccccc1N1CCN(c2ncnc3onc(-c4ccc(F)cc4)c23)CC1 | 0.772%
37 | Cc1csc[n+]1CCC1CCCCC1 | 0.413%
38 | Cc1[nH]c2ccccc2c1C(=O)C(=O)N(C)c1ccccc1 | -0.513%
39 | CCOCCCNC(=O)c1ccc2nc(CCc3ccccc3)oc2c1 | 2.82%
40 | O=C(Nc1ccc([N+](=O)[O-])cc1)c1cnn2c1NC(=C1CC1)C=C2C(F)F | -0.353%
41 | CCCS(=O)(=O)Nc1cccc(-c2cn3ccsc3n2)c1 | -0.225%
42 | COc1cc(OC)c(OC)cc1/C=C1\C=Cc2ccccc21 | -0.666%
43 | S=c1[nH]c(=S)c2n[nH]nc2[nH]1 | 0%
44 | COc1ccc(-c2ccc(C3C4C=CCCC4(C)C(=O)N3Cc3ccccc3)c(F)c2)cc1OC (stereo not given) | 0.474%
45 | Oc1ccccc1CN1CCN(C(c2ccccc2)c2ccccc2)CC1 | 84.3% (active)
